Reference: PubChem BioAssay (EPA / NIEHS)
Records with an inconclusive call do not appear. The source made the active and inactive calls. The calls were made as follows, unless noted: active = hit-call score of the fitted dose curve at least 0.9, where 1 is the maximum; inactive = score below 0.9.

Legend:
[1] = CCTE_Shafer_MEA_dev_burst_duration_mean: CCTE's Neural Network Formation Assay for Mean Burst Duration, Shafer Lab (AID 2284045)
How it was run: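 Primary rat cortical neurons on PEI-coated 16-electrode MEA wells, exposed from plating through day 12 with compound renewed at DIV 5 and 9; spontaneous activity recorded days 5, 7, 9, 12. Well-mean burst duration collapsed as trapezoidal AUC, fitted for loss versus DMSO.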

[2] = CCTE_Shafer_MEA_dev_interburst_interval_mean: CCTE's Neural Network Formation Assay for Mean Interburst Interval, Shafer Lab (AID 2284046);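 also: well-mean interburst interval of bursting electrodes as AUC over four recording days; curve fitted for decrease in interburst interval relative to DMSO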
How it was run: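 Recordings on days 5, 7, 9 and 12 give well-mean interburst interval across actively bursting electrodes, summarized as area under the curve. Cultures: rat cortical neurons, continuous exposure from day 0, compound renewed at feeds; decrease analyzed versus DMSO.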

[3] = CCTE_Shafer_MEA_dev_inter_network_spike_interval_mean: CCTE's Neural Network Formation Assay for Mean Inter-network Spike Interval, Shafer Lab (AID 2284047)
How it was run: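 Primary rat cortical neurons on 16-electrode MEA wells, exposed from plating day 0 through DIV 12, compound renewed at DIV 5 and 9 media changes. Mean interval between network-spike peaks recorded DIV 5, 7, 9, 12; collapsed as trapezoidal AUC, fitted downward versus DMSO.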

[4] = CCTE_Shafer_MEA_dev_network_spike_peak: CCTE's Neural Network Formation Assay for Mean Number of Electrodes in Network Spike, Shafer Lab (AID 2284049);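 also: fitted for loss of signal meaning fewer electrodes in network spikes than DMSO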
How it was run: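 Continuous 12-day exposure of rat cortical cultures, starting at plating, on MEA plates. Endpoint: electrodes participating in network-spike peaks, AUC across DIV 5–12, DMSO as negative control.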

[5] = CCTE_Shafer_MEA_dev_spike_duration_mean: CCTE's Neural Network Formation Assay for Mean Spike Duration, Shafer Lab (AID 2284051);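 also: mean network spike duration pooled as area under curve over DIV 5 to 12 recordings; potency for a decrease in mean network spike duration versus DMSO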
How it was run: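 Primary rat cortical neurons on 16-electrode MEA wells (PEI-coated, laminin in plating drop), exposed from plating through DIV 12 with compound renewed at DIV 5 and 9. Mean network-spike duration recorded DIV 5, 7, 9, 12; trapezoidal AUC across days, DMSO baseline.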

[6] = CCTE_Shafer_MEA_dev_network_spike_duration_std: CCTE's Neural Network Formation Assay for Standard Deviation of Network Spike Duration, Shafer Lab (AID 2284052);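 also: area under curve of spike duration SD across recording days 5 to 12; hits are decreases in network spike duration SD versus DMSO vehicle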
How it was run: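 Primary rat cortical neurons on PEI-coated 16-electrode MEA wells, exposed from plating day 0 through day 12 with compound renewed at DIV 5 and 9. Network spike duration SD recorded on days 5, 7, 9, 12, collapsed as trapezoidal AUC; loss-of-signal fit versus DMSO.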

[7] = CCTE_Shafer_MEA_dev_per_network_spike_spike_number_mean: CCTE's Neural Network Formation Assay for Mean Number of Spikes in a Network Spike, Shafer Lab (AID 2284053);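 also: fitted as decrease in spikes per network spike relative to DMSO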
How it was run: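 Primary rat cortical neurons on 48-well, 16-electrode MEA plates were exposed from plating to DIV 12, with dosing renewed on DIV 5 and 9. Spikes per network spike (0.05 s peak window) were recorded on DIV 5, 7, 9 and 12 and collapsed as trapezoidal AUC versus DMSO.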

[8] = CCTE_Shafer_MEA_dev_per_network_spike_spike_percent: CCTE's Neural Network Formation Assay for Percent of Spikes in a Network Spike, Shafer Lab (AID 2284054)
How it was run: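 Primary rat cortical neurons on 16-electrode MEA wells (PEI-coated, laminin at plating), exposed from day 0 with renewal at DIV 5 and 9; spikes within 0.05 s of network-spike peaks over total spikes, AUC across days 5, 7, 9, 12.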

[9] = CCTE_Shafer_MEA_acute_AB: CCTE's Alamar Blue Assay for Cytotoxicity in the Neural Acute Assay, Shafer Lab (AID 2284069; active = hit-call score of the fitted dose curve at least 0.9, where 1 is the maximum;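 also: active compounds lower the viability signal compared with DMSO wells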)
How it was run: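 Primary rat cortical neurons on MEA plates, exposed acutely after baseline recording on day 13 or 15 post-plating. Viability by CellTiter Blue resazurin reduction (1:6 reagent dilution), fluorescence 544/590 nm; loss of signal versus DMSO.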

[10] = CCTE_Shafer_MEA_acute_LDH: CCTE's Lactate Dehydrogenase Assay for Cytotoxicity in the Neural Acute Assay, Shafer Lab (AID 2284086; active = hit-call score of the fitted dose curve at least 0.9, where 1 is the maximum;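 also: active means LDH release rises above DMSO vehicle level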)
How it was run: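 Medium from rat cortical neuron MEA cultures sampled right after the 40 min compound-exposure recording; released LDH measured by absorbance at 490 nm. Analyzed as signal gain relative to DMSO.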

[11] = CCTE_Shafer_MEA_dev_mutual_information_norm: CCTE's Neural Network Formation Assay for Mutual Information Normalization, Shafer Lab (AID 2284091);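 also: mutual information between electrodes summarised as area under curve across four recording days; potency is for a decrease in mutual information relative to DMSO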
How it was run: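 Rat cortical cultures, 48-well MEA, continuous exposure DIV 0–12 with full media/compound change DIV 5 and 9. Readout: inter-electrode mutual information, AxIS adaptive spike detection; AUC across DIV 5/7/9/12 recordings; DMSO baseline, negative fitting direction.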

[12] = CCTE_Shafer_MEA_dev_correlation_coefficient_mean: CCTE's Neural Network Formation Assay for Mean Correlation Coefficient, Shafer Lab (AID 2284093);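 also: well mean pairwise spike train correlation integrated as AUC over recording days 5 to 12; potency fitted for loss of correlation relative to DMSO vehicle wells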
How it was run: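 Spontaneous activity recorded on days 5, 7, 9 and 12 post-plating; pairwise spike correlations are averaged across active electrodes and collapsed to an area-under-curve. Rat cortical cultures are dosed from plating through 12 days, with compound renewed at media changes.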

[13] = CCTE_Mundy_HCI_Cortical_Synap_Neur_Matur_NeuriteSpotCountPerNeuriteLength: CCTE's Synaptogenesis and Neurite Maturation Assay in rat cortical cells for Neurite Spot Count per Neurite Length, Mundy Lab (AID 2284210)
How it was run: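 Rat primary cortical cultures, glia arrested with AraC at DIV 5, were dosed with media change at DIV 7 and fixed at DIV 12. Synaptophysin puncta per MAP2-labelled neurite length were quantified by high-content imaging versus DMSO.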

[14] = CCTE_Mundy_HCI_Cortical_Synap_Neur_Matur_BPCount: CCTE's Synaptogenesis and Neurite Maturation Assay in rat cortical cells for Branch Point Count, Mundy Lab (AID 2284211)
How it was run: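 Rat primary cortical cultures, AraC added DIV 5; chemicals dosed DIV 7 through DIV 12. Fixed cells stained for MAP2, synaptophysin and Hoechst; neurite branch points counted by automated high-content imaging, fitted relative to DMSO.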

[15] = CCTE_Mundy_HCI_Cortical_NOG_NeuriteCount: CCTE's Neurite Outgrowth Assay in rat cortical cells for Neurite Count, Mundy Lab (AID 2284212);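 also: cells fixed about two days after chemical exposure began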
How it was run: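 Neurite number per cell from high-content imaging of betaIII-tubulin immunostaining, with Hoechst nuclear counterstain.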

[16] = CCTE_Mundy_HCI_Cortical_NOG_NeuriteLength: CCTE's Neurite Outgrowth Assay in rat cortical cells for Neurite Length, Mundy Lab (AID 2284213)
How it was run: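 Neurite length was read by high-content imaging of βIII-tubulin-labelled neurites in rat primary cortical cultures. Activity was fitted relative to DMSO.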

[17] = CCTE_Mundy_HCI_Cortical_Synap_Neur_Matur_NeuriteLength: CCTE's Synaptogenesis and Neurite Maturation Assay in rat cortical cells for Neurite Length, Mundy Lab (AID 2284214)
How it was run: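 Rat primary cortical cultures, AraC added DIV 5, dosed DIV 7 through DIV 12 […]. Fixed, MAP2/synaptophysin immunostained with Hoechst; neurite length by high-content imaging, fitted in positive direction versus DMSO.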

[18] = CCTE_Mundy_HCI_Cortical_Synap_Neur_Matur_NeuriteSpotCountPerNeuron: CCTE's Synaptogenesis and Neurite Maturation Assay in rat cortical cells for Neurite Spot Count per Neuron Count, Mundy Lab (AID 2284215)
How it was run: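 Rat cortical primary cultures; AraC DIV 5 to arrest glia; dosing + media change DIV 7; fixed DIV 12. Anti-MAP2/anti-synaptophysin, Hoechst nuclei; HCI puncta count per neuron, positive fitting direction vs DMSO.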

[19] = CCTE_Mundy_HCI_Cortical_Synap_Neur_Matur_SynapseCount: CCTE's Synaptogenesis and Neurite Maturation Assay in rat cortical cells for Synapse Count, Mundy Lab (AID 2284218)
How it was run: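 Rat primary cortical cultures, AraC at DIV 5, chemical dosing DIV 7 to DIV 12 (288.33 h). Fixed cells stained for MAP2, synaptophysin and Hoechst; synapses per neuron counted by high-content imaging, loss of signal versus DMSO.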

[20] = CCTE_Mundy_HCI_Cortical_Synap_Neur_Matur_NeuriteCount: CCTE's Synaptogenesis and Neurite Maturation Assay in rat cortical cells for Neurite Count, Mundy Lab (AID 2284222);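 also: exposure from day 7 to day 12 in vitro with readout at day 12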
How it was run: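 Rat primary cortical cells; AraC added at DIV 5, chemicals dosed with media change at DIV 7 through DIV 12. MAP2/synaptophysin/Hoechst immunostaining, high-content imaging of neurite number; fitted relative to DMSO.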

[21] = CCTE_Mundy_HCI_Cortical_Synap_Neur_Matur_CellBodySpotCount: CCTE's Synaptogenesis and Neurite Maturation Assay in rat cortical cells for Cell Body Spot Count, Mundy Lab (AID 2284223)
How it was run: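 Rat cortical neurons; AraC @ DIV 5; dose + media change DIV 7; fix DIV 12; anti-MAP2/anti-synaptophysin IF, Hoechst; HCI count of soma synaptophysin puncta/neuron; DMSO = negative control.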

[22] = CCTE_Mundy_HCI_Cortical_NOG_NeuronCount: CCTE's Neurite Outgrowth Assay in rat cortical cells for Neuron Count, Mundy Lab (AID 2284236; active = hit-call score of the fitted dose curve at least 0.9, where 1 is the maximum;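 also: neurons counted by imaging betaIII-tubulin and Hoechst stained cortical cells; cells exposed to compound for about 48 hours before fixation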)
How it was run: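 Read-out: neuron number by high-content imaging of betaIII-tubulin (Alexa Fluor-488) and Hoechst-labelled rat primary cortical cells.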

[23] = CCTE_Mundy_HCI_Cortical_NOG_BPCount: CCTE's Neurite Outgrowth Assay in rat cortical cells for Branch Point Count, Mundy Lab (AID 2284237)
How it was run: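 Measured 50.33 h after dosing, this morphology endpoint uses rat primary cortical cultures labelled for betaIII-tubulin. Branch points are quantified by high-content imaging, with DMSO as negative control and baseline.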

[24] = CCTE_Mundy_HCI_hNP1_Casp3_7: CCTE's Caspase-Glo 3/7 Assay in human neuroprogenitor cells for Apoptosis, Mundy Lab (AID 2284240)
How it was run: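 Neuroepithelial-lineage stem cells from WA09 embryonic cells were treated with chemicals after 40–44 h of culture. Twenty-four hours later, caspase-3/7 activation was detected luminescently after a 30 min room-temperature reagent step, with DMSO as baseline.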

[25] = CCTE_Mundy_HCI_hNP1_CellTiter: CCTE's Cell Titer-Glo 2 Assay in human neuroprogenitor cells for Viability, Mundy Lab (AID 2284241; active = hit-call score of the fitted dose curve at least 0.9, where 1 is the maximum;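 also: a hit is a drop in ATP luminescence versus DMSO meaning reduced viability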)
How it was run: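 Measures ATP content in human neural progenitors derived from WA09 embryonic cells. Read-out at 26.5 hours after dosing, with DMSO serving as the negative control and baseline.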

[26] = CCTE_Mundy_HCI_iCellGluta_NOG_NeuronCount: CCTE's Neurite Outgrowth Assay in iCellGluta cells for Neuron Count, Mundy Lab (AID 2284340; active = hit-call score of the fitted dose curve at least 0.9, where 1 is the maximum;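 also: cells fixed about 48 h after compound addition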)
How it was run: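 Neuron count read by automated high-content imaging of Hoechst 33342 and betaIII-tubulin/Alexa Fluor-488 labelling in human iPSC glutamatergic neurons. Activity fitted relative to DMSO.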

[27] = CCTE_Mundy_HCI_iCellGluta_NOG_NeuriteCount: CCTE's Neurite Outgrowth Assay in iCellGluta cells for Neurite Count, Mundy Lab (AID 2284342; active = hit-call score of the fitted dose curve at least 0.9, where 1 is the maximum;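 also: chemical exposure about 48 hours starting 2 hours after plating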)

Measured: AC50

CC1(C)[C@H](C=C(Cl)Cl)[C@@H]1C(=O)O[C@@H](C#N)c1cccc(Oc2ccccc2)c1
active: [4] 8.44 µM | [5] 4.92 µM | [6] 4.6 µM | [7] 5.97 µM | [8] 15 µM | [11] 2.25 µM | [12] 4.79 µM | [25] 26 µM
inactive: [1] | [2] | [3] | [9] | [10] | [13] | [14] | [15] | [16] | [17] | [18] | [19] | [20] | [21] | [22] | [23] | [24] | [26] | [27]
